According to PubChem BioAssay AID588819 (The Scripps Research Institute Molecular Screening Center, 2011):
About 320 (0.089%) of roughly 360,000 compounds were called active. What follows is part of a selection rich in actives, with near analogues and random picks from the rest. Values without a mark were called inactive. Rule as the data show it: active = activation above about 19% (passing the limit was not always enough); inactive = the rest.

These molecules were tested against Muscarinic acetylcholine receptor M1 (Homo sapiens) (UniProt P11229) (assay: human M1 muscarinic receptor positive allosteric modulators, primary screen, CHO-K1 cells, Fluo-8 calcium fluorescence, 1536-well (AID 588819)). Settings: CHO-K1 hM1, Fluo-8 calcium fluorescence, ACh EC20; at 3 µM; active compounds read high; 0% = ACh EC20, 100% = maximal ACh.
Chain of Muscarinic acetylcholine receptor M1 (Homo sapiens) (P11229 whole entry, looked up): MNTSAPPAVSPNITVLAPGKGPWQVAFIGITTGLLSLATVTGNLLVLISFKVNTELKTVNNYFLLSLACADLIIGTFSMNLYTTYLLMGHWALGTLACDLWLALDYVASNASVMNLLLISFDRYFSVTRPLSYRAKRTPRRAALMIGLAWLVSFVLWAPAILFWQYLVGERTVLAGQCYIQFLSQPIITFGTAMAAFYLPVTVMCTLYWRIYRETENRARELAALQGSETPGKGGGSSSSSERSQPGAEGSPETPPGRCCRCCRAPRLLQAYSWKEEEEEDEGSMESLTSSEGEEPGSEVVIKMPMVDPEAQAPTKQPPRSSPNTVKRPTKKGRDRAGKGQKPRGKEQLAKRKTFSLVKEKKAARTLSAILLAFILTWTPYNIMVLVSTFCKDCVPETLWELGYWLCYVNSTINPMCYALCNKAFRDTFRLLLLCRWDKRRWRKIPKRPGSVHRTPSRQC
For CCOc1ccc(N2CC(C(=O)N/N=C/c3sccc3C)CC2=O)cc1 (stereo unspecified), the activation was 1.58%. Cc1cc(C)c(S(=O)(=O)c2ccc(F)cc2C)c(=O)[nH]1 showed an activation of 2.45%. For Cc1ccc(S(=O)(=O)N2CCOCC2)cc1NC(=O)CSc1nnc(N)s1, the activation was 3.59%. Work on COc1ccc(C(=O)NCC2CCCN2S(=O)(=O)c2cccs2)cc1OC (stereo unspecified) yielded an activation of 6.88%. For CN(C)c1ccnc2sc3c(=O)n(Cc4ccccc4)cnc3c12, the activation was 23.4% (active). CCOc1cc(C(=O)Nc2ccc(S(=O)(=O)Nc3cnc4ccccc4n3)cc2)cc(OCC)c1OCC gave an activation of 7.77%. CC(C)c1ccc2c(c1)c(SC(C)(C)C)c(CC(C)(C)C(=O)O)n2Cc1ccc(Cl)cc1 gave an activation of -0.45%. In the case of COC(=O)CC(=O)N1CCN(c2ccc(Cl)c(Cl)c2)CC1, the activation was -9.1%. O=C(NCc1ccccc1Cl)C1CCN(S(=O)(=O)N2CCOCC2)CC1 showed an activation of -0.4%. CSCCC(NC(=O)c1ccco1)C(=O)Nc1cc(C)ccn1 (stereo unspecified) showed an activation of 3.47%. With COc1ccc(S(=O)(=O)N2CCN(C(=S)NCC3CCCO3)CC2)cc1OC (stereo unspecified) the activation was 2.58%. O=c1[nH]c2ccc(S(=O)(=O)N3CCCC3)cc2[nH]1 gave an activation of 2.57%. Work on O=C(N/C(=C\c1ccc(O)cc1)C(=O)N1CCCCC1)c1ccccc1 yielded an activation of -7.21%. COc1cccc(Cn2cnc3c([N+](=O)[O-])c(C)c(C)cc32)c1 showed an activation of -0.11%. CC(C)Cn1cnc2c1c(=O)n(CC(=O)NN)c(=O)n2Cc1ccccc1 was tested, and the activation was 4.53%. Work on Nc1ncnc2c1ncn2[C@@H]1O[C@H](CNC(=O)[C@H](N)Cc2cccnc2)[C@@H](O)[C@H]1O yielded an activation of 2.46%. For O=[N+]([O-])c1c(NCCO)cc(Sc2nc3ccccc3s2)c2nonc12, the activation was 1.97%. In the case of CC(Oc1ccc(F)cc1)C(=O)N1CCN(c2ncccn2)CC1 (stereo unspecified), the activation was 0.98%. In the case of C=CCn1c2ccccc2c2nnc(SCc3[nH]c(=O)[nH]c3C(=O)CCCCC(=O)OCC)nc21, the activation was -3.32%. For COc1ccc(C(=O)Nc2ccccc2C(=O)NCc2ccco2)cc1, the activation was 30.1% (active). CC(C)(C)NC(=O)COC(=O)c1cc(Cl)ccc1[N+](=O)[O-] was tested, and the activation was 4.45%. Nc1nnnn1/N=C/c1cccc(Br)c1 gave an activation of 11.8%. Molecule ONC(=Nc1ccccc1)c1ccccc1Cl has an activation of 2.82%. For Cc1cccc(N2CC(C)Cn3c2nc2c3c(=O)n(CC(=O)OCc3ccccc3)c(=O)n2C)c1 (stereo unspecified), the activation was 6.13%. In the case of CC(C)CCNC(=O)C1CCCN(S(=O)(=O)c2ccc(F)cc2)C1 (stereo unspecified), the activation was 3.91%. For Cc1ccc(S(=O)(=O)N2C3C=CC(C3)C2C(=O)O)cc1 (stereo unspecified), the activation was 1.95%. O=C(O)CN1C(=O)CC(Cc2ccccc2)C1=O (stereo unspecified) was tested, and the activation was 11.7%. CCCCNCc1ccc(SC)cc1 was tested, and the activation was 25.2% (active). In the case of O=C(O)C1CCN(S(=O)(=O)N2CCOCC2)CC1, the activation was 29.8% (active). For O=C(NCc1cccnc1)C12CC3CC(CC(C3)C1)C2, the activation was 22.9%. In the case of CC(=O)Nc1ccc(NC(=O)C(C)OC(=O)C2CC(=O)N(CCc3ccccc3)C2)cc1 (stereo unspecified), the activation was 4.72%. COCCn1c(SCC(=O)Nc2ccccc2F)nc2c(c1=O)SCC2 showed an activation of 7.02%. In the case of Cc1ccc2nc(SCC(=O)N3CCN(c4ccccc4)CC3)nc(=O)n2c1, the activation was 3.95%. Molecule CN=C(Nc1cccc(S(=O)(=O)N2CCOCC2)c1)c1ccccc1 has an activation of -5.57%. Cc1ccccc1S(=O)(=O)NC(=O)C1(C)CCN1C(=O)Cc1ccc(Cl)cc1Cl (stereo unspecified) showed an activation of 4.98%. COc1ccccc1OCC(=O)OCn1c(SC)nnc(C)c1=O was tested, and the activation was 2.31%. Work on CCOP(=O)(OCC)C(Nc1ccc([N+](=O)[O-])cc1)c1ccc(Cl)cc1 (stereo unspecified) yielded an activation of -2.85%. In the case of COCCNC(=O)C1CCN(C(=O)C2CC(=O)N(c3ccc(C)cc3)C2)CC1 (stereo unspecified), the activation was 29.5% (active). CCCC1NC(=O)NC(C)=C1C(=O)OCC (stereo unspecified) was tested, and the activation was 3.33%. Work on COc1ccc(S(=O)(=O)N2CCN(C(=O)c3cc(C)oc3C)CC2)cc1 yielded an activation of 10.8%. With CCCC(C)NC(=O)C1CCN(C(=O)C2CC(=O)N(c3ccc(C)cc3)C2)CC1 (stereo unspecified) the activation was 14.6%. Cc1nn(Cc2ccccc2)c(C)c1C(=O)NCCCN1CCCC1=O was tested, and the activation was 3.09%. CCCc1cc(=O)n2[nH]c(C)c(-c3ccc(Cl)cc3)c2n1 showed an activation of 12.2%. Work on COc1cc2c(cc1OC)C(C(=O)NCc1ccco1)C1c3ccccc3CCN1C2=O (stereo unspecified) yielded an activation of 3.09%. For O=C(Nc1ccc(S(=O)(=O)Nc2ncccn2)cc1)c1cncc(Br)c1, the activation was 0.19%. CC(C)(C)NC(=O)Cn1c(SCC(=O)Nc2nccs2)nc2ccccc21 showed an activation of 2.24%. In the case of CC(=NNC(=O)c1ccncc1)c1ccc(Cl)c(Cl)c1, the activation was -2.62%. CCOC(=O)c1cc2occc2n1CC(=O)N1CCN(C(=O)c2ccco2)CC1 gave an activation of 0.31%. With CCCCNCCS(=O)(=O)NCc1ccccc1 the activation was 4.18%. O=S(=O)(Nc1ccccc1)c1ccc(NS(=O)(=O)c2cccs2)cc1 gave an activation of 11.7%. CSc1ccc(CNCCN2CCOCC2)cc1 was tested, and the activation was -5.22%. COc1ccc(CCNC(=O)C2CCCN(Cc3nc(-c4cccc(Cl)c4)oc3C)C2)cc1OC (stereo unspecified) was tested, and the activation was 4.43%. CC(Sc1nnc2c(n1)C1CCC2(C)C1(C)C)C(=O)Nc1ccccc1 (stereo unspecified) gave an activation of 11.8%. With COc1ccc(Cl)cc1NC(=O)COc1ccc2c(c1)OCO2 the activation was 7.62%. CCC(C)NCCOCCOc1ccc(Br)cc1C (stereo unspecified) was tested, and the activation was -26.7%. COc1ccccc1N(CCOc1ccccc1)S(=O)(=O)c1ccccc1 was tested, and the activation was 0.89%.
